Experiment [1] is described as follows: ATG_GRE_CIS: Attagene CIS-FACTORIAL HepG2 Assay for human Glucocorticoid Response Elements (GRE) (AID 2282947). To be noted: HepG2 GRE cis-reporter, Attagene multiplex mRNA; actives raise or lower the signal. The procedure, abridged: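 Reporter transcripts read by RT-PCR with capillary electrophoresis fluorescence after a 24 h chemical exposure of HepG2 cells transiently transfected with multiple cis-element reporter units. Gain or loss fitted against DMSO.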

The nature of experiment [2]: ATG_ISRE_CIS: Attagene CIS-FACTORIAL HepG2 Assay for human Interferon Regulatory Factor 1 (IRF1) binding to an Interferon-Stimulated Response Element (ISRE) (AID 2282948). The following applies: HepG2 ISRE cis-reporter (Attagene), mRNA transcription readout; actives raise or lower the signal. The procedure, abridged:
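Endogenous transcription factor activity read as reporter transcript abundance via RT-PCR and capillary electrophoresis. HepG2 cells transiently transfected, 24 h chemical exposure. Gain or loss fitted against DMSO baseline.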

Experiment [3] is described as follows: ATG_M_32_CIS: Attagene CIS-FACTORIAL HepG2 Assay for M32 Transcription Factor (Internal Marker) (AID 2282949).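 Further: background control marker of the multiplexed CIS panel rather than a real target.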 To be noted: HepG2 Attagene cis-factorial M32 reporter, mRNA; actives raise or lower the signal. In outline: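 HepG2 transfectants (cis-regulated reporter transcription units) dosed 24 h. Reporter mRNA by RT-PCR plus CE, analysed as gain or loss relative to DMSO.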

The nature of experiment [4]: ATG_M_06_CIS: Attagene CIS-FACTORIAL HepG2 Assay for M06 Transcription Factor (Internal Marker) (AID 2282950). The following applies: HepG2 Attagene CIS-FACTORIAL M06 internal marker reporter; actives raise or lower the signal. The procedure, abridged: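 Measured 24 h post-dosing in transiently transfected HepG2 cells, this internal-marker endpoint reports reporter mRNA via RT-PCR with fluorescent primer extension and capillary electrophoresis. DMSO served as negative control and baseline for bidirectional fitting.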

In experiment [5] the target is Hypoxia-inducible factor 1-alpha (Homo sapiens) (UniProt Q16665). Put plainly: ATG_HIF1a_CIS: Attagene CIS-FACTORIAL HepG2 Assay for human Hypoxia Inducible Factor 1 (HIF1A) (AID 2282951). To be noted: HepG2 Attagene cis-factorial HIF1a reporter transcription; actives raise or lower the signal. The procedure, abridged: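 Dosed 24 h, transfected HepG2 cells yielded total RNA whose reporter transcripts were RT-PCR-amplified and sized by capillary electrophoresis using fluorescent labelling; DMSO defined baseline, with gain and loss of signal both fitted.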
Chain of Hypoxia-inducible factor 1-alpha (Homo sapiens) (Q16665 whole entry, looked up): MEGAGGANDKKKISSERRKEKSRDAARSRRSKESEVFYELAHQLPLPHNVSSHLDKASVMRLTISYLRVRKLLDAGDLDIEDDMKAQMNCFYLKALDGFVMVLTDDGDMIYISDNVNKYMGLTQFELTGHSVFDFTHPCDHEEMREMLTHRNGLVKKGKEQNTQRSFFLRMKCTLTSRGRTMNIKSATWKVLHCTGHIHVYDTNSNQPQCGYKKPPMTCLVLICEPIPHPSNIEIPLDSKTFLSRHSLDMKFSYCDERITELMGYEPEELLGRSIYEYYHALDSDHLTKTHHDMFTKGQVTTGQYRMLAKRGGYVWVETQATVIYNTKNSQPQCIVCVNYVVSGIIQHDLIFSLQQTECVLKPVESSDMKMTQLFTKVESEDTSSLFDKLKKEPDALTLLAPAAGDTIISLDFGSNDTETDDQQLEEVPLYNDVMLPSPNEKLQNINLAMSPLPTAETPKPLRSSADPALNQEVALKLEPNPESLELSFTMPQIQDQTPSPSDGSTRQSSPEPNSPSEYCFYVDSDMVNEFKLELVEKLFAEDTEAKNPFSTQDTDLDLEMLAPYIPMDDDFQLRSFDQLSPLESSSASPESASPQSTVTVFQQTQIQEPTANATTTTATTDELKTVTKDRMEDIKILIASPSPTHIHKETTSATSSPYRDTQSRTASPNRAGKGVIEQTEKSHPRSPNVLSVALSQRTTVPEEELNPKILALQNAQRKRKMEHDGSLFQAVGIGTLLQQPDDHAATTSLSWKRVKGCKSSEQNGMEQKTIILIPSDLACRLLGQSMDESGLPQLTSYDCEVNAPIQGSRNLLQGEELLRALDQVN

For experiment [6], the target named is Hepatocyte nuclear factor 6 (Homo sapiens) (UniProt Q9UBC0). In words: ATG_HNF6_CIS: Attagene CIS-FACTORIAL HepG2 Assay for human Hepatocyte Nuclear Factor 6 (HNF6) (AID 2282952). To be noted: HepG2 Attagene cis-factorial HNF6 reporter transcription; actives raise or lower the signal. In outline: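 First, HepG2 cells were transfected with the multiplexed cis reporter library and dosed with chemical for 24 h. Next, RNA was reverse-transcribed, PCR-amplified and fluorescently labelled. Finally, HpaI-digested fragments were read by capillary electrophoresis.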
Chain of Hepatocyte nuclear factor 6 (Homo sapiens) (Q9UBC0 whole entry, looked up, the tested form may be a part): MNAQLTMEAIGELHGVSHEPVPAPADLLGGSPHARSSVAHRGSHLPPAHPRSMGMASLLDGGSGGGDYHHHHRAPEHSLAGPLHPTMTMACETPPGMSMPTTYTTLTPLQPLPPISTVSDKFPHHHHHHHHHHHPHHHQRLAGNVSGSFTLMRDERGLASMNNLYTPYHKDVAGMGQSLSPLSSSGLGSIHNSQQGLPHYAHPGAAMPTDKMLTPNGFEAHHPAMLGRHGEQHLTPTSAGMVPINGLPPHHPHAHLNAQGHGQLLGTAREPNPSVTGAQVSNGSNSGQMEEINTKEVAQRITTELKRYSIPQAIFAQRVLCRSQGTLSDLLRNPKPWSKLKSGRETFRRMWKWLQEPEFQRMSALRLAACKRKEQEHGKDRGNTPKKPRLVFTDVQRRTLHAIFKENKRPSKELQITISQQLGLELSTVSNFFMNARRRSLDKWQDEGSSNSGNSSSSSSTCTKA

Experiment [7] concerns the target Heat shock factor protein 1 (Homo sapiens) (UniProt Q00613). In words: ATG_HSE_CIS: Attagene CIS-FACTORIAL HepG2 Assay for human Heat Shock Transcription Factor 1 (HSE) (AID 2282953). To be noted: HepG2 HSE cis-reporter, Attagene RNA transcription; actives raise or lower the signal. The procedure, abridged: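 Reporter mRNA induction in HepG2 is measured 24 h after dosing, using transiently transfected multiplexed cis-regulated reporter units. Signal comes from capillary electrophoresis of labelled RT-PCR products, with DMSO as negative control.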

The nature of experiment [8]: ATG_MRE_CIS: Attagene CIS-FACTORIAL HepG2 Assay for human Metal Responsive Element (MRE) (AID 2282954). To be noted: HepG2 MRE cis-reporter transcription, Attagene multiplex; actives raise or lower the signal. The procedure, abridged: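 Endogenous MRE-dependent transcription read as reporter mRNA in transiently transfected human HepG2 cells at 24 h. RNA reverse-transcribed, PCR-amplified, labelled and resolved by capillary electrophoresis; gain or loss relative to DMSO.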

Experiment [9] can be described thus: ATG_PXRE_CIS: Attagene CIS-FACTORIAL HepG2 Assay for human Pregnane X Receptor Element (PXRE) (AID 2282957). The following applies: HepG2 Attagene CIS-FACTORIAL PXRE reporter, mRNA; actives raise or lower the signal. The procedure, abridged: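 After a 24 h chemical incubation, total RNA from transfected HepG2 cells was reverse-transcribed and reporter cDNA amplified, FAM-labeled, HpaI-digested and sized by capillary electrophoresis. DMSO served as baseline for bidirectional curve fitting.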

The nature of experiment [10]: ATG_PPRE_CIS: Attagene CIS-FACTORIAL HepG2 Assay for human Peroxisome Proliferator-activated Response Element (PPRE) (AID 2282958). The following applies: HepG2 PPRE cis-element reporter, Attagene transcription factor profiling; actives raise or lower the signal. In outline: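 Measured endpoint: PPRE-controlled reporter mRNA, detected by RT-PCR and capillary electrophoresis fluorescence, from transiently transfected HepG2 cells 24 h after dosing. Curves fitted in both directions using DMSO baseline.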

A short description of experiment [11]: ATG_RORE_CIS: Attagene CIS-FACTORIAL HepG2 Assay for human RAR-related Orphan Receptor Element (RORE) (AID 2282959). The following applies: HepG2 Attagene cis-factorial RORE reporter, mRNA; actives raise or lower the signal. The procedure, abridged:
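Transiently transfected HepG2 reporter cells were treated 24 h. Reporter transcripts were detected by RT-PCR and capillary electrophoresis, with bidirectional fitting against DMSO.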

Experiment [12] is described as follows: ATG_Sox_CIS: Attagene CIS-FACTORIAL HepG2 Assay for human SRY-box transcription factor (SOX) (AID 2282960). To be noted: HepG2 Attagene cis-factorial SOX reporter, mRNA; actives raise or lower the signal. The procedure, abridged:
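Gain- or loss-of-signal endpoint, fitted bidirectionally with DMSO as negative control. Based on reporter mRNA from transfected HepG2 cells harvested 24 h post-treatment and quantified via RT-PCR and capillary electrophoresis.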

Experiment [13] has as its target Transcription factor Sp1 (Homo sapiens) (UniProt P08047). Put plainly: ATG_Sp1_CIS: Attagene CIS-FACTORIAL HepG2 Assay for human Specificity Protein 1 (Sp1) (AID 2282961). The following applies: HepG2 Sp1 cis-reporter transcription, actives raise or lower the signal. The procedure, abridged: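 Endpoint reflects endogenous Sp1 transcriptional activity, not an exogenous fusion protein: HepG2 cells with transfected cis-regulated reporters, 24 h dosing, RT-PCR/capillary electrophoresis mRNA read-out, DMSO-normalised bidirectional fit.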

Experiment [14] in a line: ATG_SREBP_CIS: Attagene CIS-FACTORIAL HepG2 Assay for human Sterol Regulatory Element Binding (SREBP) (AID 2282962). To be noted: HepG2 Attagene cis-factorial SREBP reporter, mRNA; actives raise or lower the signal. The procedure, abridged:
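Endogenous SREBP activity read as cis-element-driven reporter transcript in transiently transfected HepG2, 24 h post-dosing; quantified via RT-PCR plus capillary electrophoresis of fluorescent fragments. Gain or loss of signal fitted relative to DMSO baseline.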

Experiment [15] can be described thus: ATG_TA_CIS: Attagene CIS-FACTORIAL HepG2 Assay for human TA Basal Promoter (AID 2282964). The following applies: HepG2 Attagene CIS-factorial TA basal promoter reporter; actives raise or lower the signal. In outline: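 Cis-factorial format in HepG2: reporters report endogenous factors, not chimeric Gal4 fusions. After 24 h treatment, reporter transcripts were measured by RT-PCR-capillary electrophoresis fluorescence, analysed bidirectionally versus DMSO.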

A short description of experiment [16]: ATG_TCF_b_cat_CIS: Attagene CIS-FACTORIAL HepG2 Assay for human T-Cell-Factor with beta-catenin (TCF/b-cat) (AID 2282965). To be noted: HepG2 TCF/beta-catenin cis-reporter transcription, actives raise or lower the signal. In outline:
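Endogenous TCF/LEF activity read as reporter transcript level via RT-PCR and capillary electrophoresis fluorescence in transfected HepG2, 24 h exposure; gain or loss of signal fitted against DMSO controls.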

Experiment [17] in a line: ATG_PBREM_CIS: Attagene CIS-FACTORIAL HepG2 Assay for human Phenobarbital-responsive Enhancer Module (PBREM) (AID 2282955). To be noted: HepG2 PBREM cis-reporter, Attagene multiplexed transcription; actives raise or lower the signal. In outline: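 Transfected liver-derived HepG2 cells exposed 24 h; PBREM reporter transcript quantified via RT-PCR and capillary electrophoresis, with activity in either direction referenced to DMSO.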

Experiment [18] deals with Paired box protein Pax-6 (Homo sapiens) (UniProt P26367). Put plainly: ATG_Pax6_CIS: Attagene CIS-FACTORIAL HepG2 Assay for human Paired Box 6 (PAX6) (AID 2282956). The following applies: HepG2 CIS-FACTORIAL PAX6 reporter transcription, RNA readout; actives raise or lower the signal. In outline: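 Read-out is reporter transcript level, measured by RT-PCR with fluorescent primer extension and capillary electrophoresis after 24 h dosing of transfected HepG2 cells. Activity in either direction fitted relative to DMSO control.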
Chain of Paired box protein Pax-6 (Homo sapiens) (P26367 whole entry, looked up): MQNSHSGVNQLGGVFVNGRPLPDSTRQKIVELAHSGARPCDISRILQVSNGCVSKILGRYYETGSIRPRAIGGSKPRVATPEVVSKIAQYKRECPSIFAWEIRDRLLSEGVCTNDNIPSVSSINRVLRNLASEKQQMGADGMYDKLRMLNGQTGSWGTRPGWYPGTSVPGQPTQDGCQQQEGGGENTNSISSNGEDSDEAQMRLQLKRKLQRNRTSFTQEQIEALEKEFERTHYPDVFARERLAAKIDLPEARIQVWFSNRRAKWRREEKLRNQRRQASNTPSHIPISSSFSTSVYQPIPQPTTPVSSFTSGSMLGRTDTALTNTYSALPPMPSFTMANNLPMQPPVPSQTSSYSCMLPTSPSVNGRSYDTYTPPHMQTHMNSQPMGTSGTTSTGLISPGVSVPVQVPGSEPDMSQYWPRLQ

For experiment [19], the target named is Signal transducer and activator of transcription 3 (Homo sapiens) (UniProt P40763). In words: ATG_STAT3_CIS: Attagene CIS-FACTORIAL HepG2 Assay for human Signal Transducer and Activator of Transcription 3 (STAT3) (AID 2282963). To be noted: HepG2, Attagene cis-factorial STAT3 reporter transcription; actives raise or lower the signal. In outline: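 Readout is reporter transcript quantified by RT-PCR and capillary electrophoresis, with 6-FAM primer extension and HpaI digestion. Total RNA is taken 24 h after dosing transiently transfected HepG2 carrying cis-regulated reporter units. Bidirectional fit against DMSO.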
Chain of Signal transducer and activator of transcription 3 (Homo sapiens) (P40763 whole entry, looked up): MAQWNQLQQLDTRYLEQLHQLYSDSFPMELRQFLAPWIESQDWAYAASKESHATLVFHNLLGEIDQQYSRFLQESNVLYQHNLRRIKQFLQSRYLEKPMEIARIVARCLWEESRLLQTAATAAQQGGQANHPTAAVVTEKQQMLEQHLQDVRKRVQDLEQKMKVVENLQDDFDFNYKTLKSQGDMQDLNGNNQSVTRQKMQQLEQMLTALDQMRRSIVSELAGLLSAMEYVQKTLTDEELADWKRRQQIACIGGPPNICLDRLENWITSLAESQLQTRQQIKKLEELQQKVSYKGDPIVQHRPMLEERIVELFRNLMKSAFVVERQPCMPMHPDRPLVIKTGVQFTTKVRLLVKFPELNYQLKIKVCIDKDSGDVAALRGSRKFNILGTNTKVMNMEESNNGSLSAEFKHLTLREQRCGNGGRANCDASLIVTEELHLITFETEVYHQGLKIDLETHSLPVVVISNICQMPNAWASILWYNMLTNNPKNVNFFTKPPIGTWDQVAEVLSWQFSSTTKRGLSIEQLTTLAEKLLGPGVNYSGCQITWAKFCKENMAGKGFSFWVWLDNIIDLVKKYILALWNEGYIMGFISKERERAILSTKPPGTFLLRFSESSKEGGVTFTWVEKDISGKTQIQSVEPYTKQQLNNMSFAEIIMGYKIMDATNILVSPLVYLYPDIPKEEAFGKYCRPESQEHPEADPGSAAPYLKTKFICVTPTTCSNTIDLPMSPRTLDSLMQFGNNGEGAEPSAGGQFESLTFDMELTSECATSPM

Structures are written as SMILES. The source made the active and inactive calls. How the source made its calls: active means hit-call score of the fitted dose curve at least 0.9, where 1 is the maximum; inactive means score below 0.9.

Chain of Heat shock factor protein 1 (Homo sapiens) (Q00613 whole entry, looked up): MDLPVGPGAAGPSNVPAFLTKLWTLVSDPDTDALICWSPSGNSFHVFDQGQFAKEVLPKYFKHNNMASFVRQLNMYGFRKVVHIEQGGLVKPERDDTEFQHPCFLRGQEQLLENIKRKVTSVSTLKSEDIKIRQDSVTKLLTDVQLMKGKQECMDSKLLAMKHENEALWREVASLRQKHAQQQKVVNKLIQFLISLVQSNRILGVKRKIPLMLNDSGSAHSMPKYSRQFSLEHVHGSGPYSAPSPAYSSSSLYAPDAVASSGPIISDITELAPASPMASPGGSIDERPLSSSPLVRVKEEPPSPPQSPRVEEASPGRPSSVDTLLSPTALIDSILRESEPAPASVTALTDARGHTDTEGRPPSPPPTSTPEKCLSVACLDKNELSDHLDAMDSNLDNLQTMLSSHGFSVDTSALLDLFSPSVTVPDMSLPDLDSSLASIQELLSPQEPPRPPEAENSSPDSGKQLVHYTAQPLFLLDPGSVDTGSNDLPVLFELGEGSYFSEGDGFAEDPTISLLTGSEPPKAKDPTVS
Chain of Transcription factor Sp1 (Homo sapiens) (P08047 whole entry, looked up, the tested form may be a part): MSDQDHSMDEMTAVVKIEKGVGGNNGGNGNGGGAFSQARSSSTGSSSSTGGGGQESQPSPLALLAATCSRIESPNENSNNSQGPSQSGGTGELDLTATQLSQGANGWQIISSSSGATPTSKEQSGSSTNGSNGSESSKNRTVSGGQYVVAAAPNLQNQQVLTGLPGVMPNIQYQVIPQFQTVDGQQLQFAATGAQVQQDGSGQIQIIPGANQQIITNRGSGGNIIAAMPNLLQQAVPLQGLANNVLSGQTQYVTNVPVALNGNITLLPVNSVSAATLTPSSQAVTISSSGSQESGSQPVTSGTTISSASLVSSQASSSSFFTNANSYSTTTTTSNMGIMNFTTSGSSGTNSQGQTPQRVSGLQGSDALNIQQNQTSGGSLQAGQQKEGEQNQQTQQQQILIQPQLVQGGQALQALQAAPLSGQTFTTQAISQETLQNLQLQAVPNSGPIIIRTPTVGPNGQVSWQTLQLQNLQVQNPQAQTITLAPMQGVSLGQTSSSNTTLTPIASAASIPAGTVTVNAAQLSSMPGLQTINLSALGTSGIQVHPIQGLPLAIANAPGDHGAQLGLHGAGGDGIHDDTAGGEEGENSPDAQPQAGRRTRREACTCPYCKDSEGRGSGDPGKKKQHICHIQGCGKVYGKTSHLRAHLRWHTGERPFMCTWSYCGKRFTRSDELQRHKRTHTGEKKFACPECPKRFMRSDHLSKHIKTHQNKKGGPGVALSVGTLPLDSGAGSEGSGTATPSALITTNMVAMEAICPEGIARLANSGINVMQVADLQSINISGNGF

Consider `[O-][Cl+]O`, for which the compound was called inactive in experiment [1], in experiment [2], in experiment [3], in [4], in experiment [5] and in experiment [6]. In addition, the result in experiment [7], in [8], in [9], in [10], in experiment [11] and in [12] was inactive. In addition, the compound was called inactive in experiment [13], in [14], in [15] and in [16].
For `Nc1ccc(Oc2ccc(N)cc2)cc1`, the call in [1], in [2], in experiment [3], in [4], in experiment [5] and in experiment [6] was inactive. Besides, the outcome in [7], in [8], in experiment [17], in experiment [9], in experiment [10] and in experiment [11] was inactive. Moreover, the call in [12], in [13], in [14], in experiment [15] and in [16] was inactive.
Usually AC50 stands for the concentration giving half of the maximal activity seen. As to `Cn1cc(-c2ccccc2)c(=O)c(-c2cccc(C(F)(F)F)c2)c1`, the outcome in experiment [1], in experiment [3], in [4], in experiment [5], in experiment [6] and in experiment [7] was inactive. Also, the outcome in experiment [8], in experiment [17], in experiment [18], in [11], in [12] and in [13] was inactive. The outcome in [14] and in [15] was inactive. In addition, the figures for the AC50 in experiment [2], in experiment [9] and in experiment [16] were 61.1 µM (active), 4.31 µM (active) and 100 µM (active), respectively.
As to `COC(=O)c1ccccc1N`, the outcome in experiment [1], in experiment [2], in experiment [3], in experiment [4], in [5] and in [6] was inactive. In addition, the result in experiment [7], in experiment [8], in [17], in experiment [11], in experiment [12] and in [13] was inactive. Besides, the result in experiment [14], in experiment [19], in experiment [15] and in experiment [16] was inactive. Further, the AC50 in experiment [9] is 100 µM (active).

These data come from PubChem BioAssay (EPA / NIEHS).
